According to PubChem BioAssay:

Biological target: NADPH oxidase 4 (Homo sapiens) (UniProt Q9NPH5)
Test: NOX4-dependent H2O2 signal modulators, primary screen, NOX inhibitor project, cell-based, HEK293-NOX4, tetracycline-induced, Amplex Red fluorescence (AID 1160)
Settings: 45 min, higher = more signal, called active from +8 up or from −8 down

NADPH oxidase 4 (Homo sapiens), sequence (Q9NPH5 whole entry, looked up): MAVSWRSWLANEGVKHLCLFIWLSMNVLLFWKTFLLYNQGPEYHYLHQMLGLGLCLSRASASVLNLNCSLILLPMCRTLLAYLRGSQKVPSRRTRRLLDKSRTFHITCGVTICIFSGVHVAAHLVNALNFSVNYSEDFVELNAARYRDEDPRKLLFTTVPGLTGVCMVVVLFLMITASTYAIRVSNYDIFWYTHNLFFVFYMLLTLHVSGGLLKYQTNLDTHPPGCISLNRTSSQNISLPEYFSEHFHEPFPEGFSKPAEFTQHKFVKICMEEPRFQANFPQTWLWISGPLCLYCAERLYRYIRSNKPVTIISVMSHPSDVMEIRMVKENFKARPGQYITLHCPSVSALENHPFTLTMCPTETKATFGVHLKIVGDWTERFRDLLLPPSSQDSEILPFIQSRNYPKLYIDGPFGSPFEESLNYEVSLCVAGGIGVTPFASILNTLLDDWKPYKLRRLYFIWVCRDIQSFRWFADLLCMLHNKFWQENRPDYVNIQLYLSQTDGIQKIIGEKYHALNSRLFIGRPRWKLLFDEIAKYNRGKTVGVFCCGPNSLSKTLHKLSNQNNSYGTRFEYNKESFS

z-score, inactive:
Cc1cccc([C@H]2C[C@H]3C(I)=C[C@@H]2C(=O)[C@]32CO2)c1 -0.0919
O=C1C2C=CC(C(O)C=Cc3ccc([N+](=O)[O-])cc3)N(Nc3ccccc3)C2C(=O)N1c1ccccc1 (stereo unspecified) -2.96
CC(=O)NCCCC[C@@H]1NC(=O)[C@H]2C[C@@H](C(=O)NCCCCCNC(=O)CS)[C@@H](c3cccc(OCCO)c3)N2C1=O 0.825
C=C[C@H](C)[C@H](OC(=O)Nc1ccc(OC)cc1)c1ccc(OCCO)cc1 0.436
CCOC(=O)C[C@H]1[C@H](OC(=O)c2ccc(C(=O)c3ccccc3)cc2)[C@@H](NC(=O)CC(C)C)c2cc(OCCCO)ccc2N1C(=O)Cc1ccc(OC)cc1 0.528
Cc1ccccc1C(O)C1C=CC2C(=O)NC(=O)C2N1Nc1ccc(Cl)cc1Cl (stereo unspecified) -4.79
COc1cc2c(cc1O)C(c1ccc(CN3CCCC3)cc1)N(C)CC2 (stereo unspecified) -1.46
COc1ccc([Si](C)(C)[C@@H]2[C@@H](CCn3cc([C@H](O)c4ccccc4)nn3)O[C@]3(C(=O)N(Cc4cccc(N5C(=O)c6cccc7cccc5c67)c4)c4ccccc43)[C@H]2C)cc1 1.48
CC(C)(C)OC(=O)CC[C@]1(C(=O)N2CCCCC2)COC(c2ccc(OCCCO)cc2)=N1 0.0723
COCCOC(=O)N1C(=O)[C@@]2(c3cc(C#CC4=CCCCC4)ccc31)[C@H](c1ccc(O)cc1)N1[C@H](c3ccccc3)[C@H](c3ccccc3)OC(=O)[C@H]1[C@@H]2C(=O)NC[C@H](O)c1ccccc1 0.547
CN(C)CCCCCCNC(=O)[C@@H]1C[C@@H]2C(=O)N[C@@H](CCCCN)C(=O)N2[C@@H]1c1ccc(O)cc1 0.901
Cc1ccc(N2C(=O)c3ccccc3[C@](C)(C(=O)NCc3ccccc3)[C@@H]2c2ccc(CO)cc2)nc1 -1.75
C=C[C@@H](C)[C@@H](OC(=O)Nc1ccc(SC)cc1)c1ccc(OCCO)cc1 -0.0499
C=C(/C(=C/C[C@@H](OC(=O)c1ccncc1)c1cccc(OCCO)c1)c1cnc2ccccc2c1)C(C)C -0.507
O=c1cccc(-c2ccco2)o1 -0.772
O=C1C2C=CC(C(O)c3cc(C(F)(F)F)cc(C(F)(F)F)c3)N(Nc3ccccc3F)C2C(=O)N1c1ccccc1 (stereo unspecified) -4.37
O=C(N1CCOCC1)[C@@]1(CCS(=O)(=O)c2ccccc2)N=C(c2ccc(OCCCO)cc2)O[C@H]1c1ccccc1 1.75
COCCCNC(=O)[C@@]1(Sc2ccc(C)cc2)CC(=O)N(C(C)C)[C@@H]1c1ccc(CO)cc1I -1.47
C=C(C)[C@@H]1CC=C(C(O)C2C=CC3C(=O)N(c4ccccc4)C(=O)C3N2Nc2ccc(C#N)cc2)CC1 (stereo partly specified) -3.56
C=C(COC)/C(=C/C[C@@H](OC(=O)c1ccncc1)c1ccccc1OCCO)c1cc(C(=O)OC)ccc1OC -1.4
CC(C)C[C@@H]1NC(=O)[C@@H]2C[C@H](C(=O)NCCCCCC[N+](C)(C)C)[C@H](c3cccc(OCCO)c3)N2C1=O 1.31
O=C1C2C=CC(C(O)c3ccco3)N(Nc3ccccc3)C2C(=O)N1c1ccccc1 (stereo unspecified) -2.98
CCOC(=O)C[C@H]1[C@H](OC(=O)c2ccc(-c3ccccc3)cc2)[C@@H](NC(=O)Cc2ccc(OC)cc2)c2cc(OCCCO)ccc2N1C(=O)Cc1ccc(OC)cc1 -0.868
CCOC(=O)C1=CC[C@@H](c2ccccc2)N(S(=O)(=O)c2ccc(C)cc2)[C@H]1c1cccc(OC)c1 0.489
CN1C=C(C(=O)OCCS(C)(=O)=O)C(C(=O)OCCS(C)(=O)=O)=CC(c2ccc(CO)cc2)=CC1c1cccs1 (stereo unspecified) -0.558
COC(=O)C(CC#Cc1ccc2c(c1)[C@]1(C(=O)N2)[C@H](c2ccc(OCCO)cc2)N2[C@H](c3ccccc3)[C@H](c3ccccc3)OC(=O)[C@H]2[C@@H]1C(=O)N1CCN(c2ncccn2)CC1)C(=O)OC 1.05
